Structures are written as SMILES. Inconclusive results are not listed. Where a call stands in place of a potency, no number is given. A number with no mark means an inactive call. Calls of active or inactive are those of the source. Calls follow the shape of the dose curve; as a rule, active = well fitted inhibition curve with a large enough effect; inconclusive = small, poorly fitted or top-dose-only effect; inactive = flat fitted curve, though single readings scatter. Peptide text beside a SMILES is read from it.

Our source for the Potency and activity change, negative = inhibition values is PubChem BioAssay (NCATS).

For this assay, the target named is Aldehyde dehydrogenase, mitochondrial (Homo sapiens) (UniProt P05091). Kind of assay: qHTS for Inhibitors of the Aldehyde Dehydrogenase Family (ALDH2) Primary screen (AID 2061308). Also: nearly all actives have a fitted effect of over 55% in size. To be noted: ALDH2 enzyme inhibition qHTS, 1536-well; series mostly up to 56 µM.
As to `CC1CCCC2OC2C(=O)c2c(O)cc(O)cc2CC(=O)O1` (stereo not given), the Potency result is “inactive”.

`Cc1nc(NC(=O)N2CCCC2C(N)=O)sc1-c1csc(C(C)(C)C)n1` (stereo not given): the Potency result is “inactive”.

Turning to `C[C@@H]1O[C@@H](O[C@@H]2[C@@H](O)[C@H](O[C@@H]3[C@@H](O)[C@@H](O)[C@H](O[C@H]4[C@H](OC(=O)[C@]56CCC(C)(C)C[C@H]5C5=CCC7[C@@]8(C)C[C@H](O)[C@H](O[C@@H]9O[C@H](C(=O)O)[C@@H](O)[C@H](O)[C@H]9O)[C@@](C)(CO)C8[C@H](O)C[C@@]7(C)[C@]5(C)CC6)OC[C@H](O)[C@@H]4O)O[C@H]3C)OC[C@H]2O)[C@H](O)[C@H](O)[C@H]1O` (stereo not given in full), the activity change, negative = inhibition is 10.8% [at 11.2 µM].

In the case of `CC(C)c1ccc2c(c1)C(O)CC1C(C)(C(=O)O)CCCC21C` (stereo not given), the Potency result is “inactive”.

For the compound `C=C1C(=O)OC[C@H]2C(C(=O)O)=CC3CC(C)(C)C[C@@]132` (stereo not given in full), the Potency entry is “inactive”.

On to `C=CCc1cc(OC)c(OC(C)C(O)c2ccc(O)c(OC)c2)c(OC)c1` (stereo not given), for which the Potency entry is “inactive”.

With `C[C@@H]1C(=O)O[C@H]2[C@H]1CC[C@@]1(C)C(=O)C=C[C@@](C)(O)[C@H]21`, the Potency result is “inactive”.

Turning to `CC1(CO)CCCC2(C)C3COC(=O)C3=CC(O)C12` (stereo not given), the Potency entry is “inactive”.

For the compound `CC1=C2C[C@@]3(C)[C@@H](CCC[C@@H]3C)C[C@@]2(O)OC1=O`, the Potency entry was “inactive”.

For `CC1=C(C(=O)OCc2ccccc2)C(c2ccc(-c3ccccc3)cc2)NC(=O)N1CCCCCC(=O)O` (stereo not given), the Potency entry is “inactive”.

As to `COc1cc(/C=C2\CCCN([C@@H](C)c3ccc(F)cc3)C2=O)ccc1-n1cnc(C)c1`, the Potency result is “inactive”.

For the compound `COCCOCCOc1ccc(C2=N[C@@](C)(C(=O)O)CS2)c(O)c1`, the Potency result is “inactive”.

With `CCCCS(=O)(=O)N[C@@H](Cc1ccc(OCCCCC2CCNCC2)cc1)C(=O)O`, the Potency result is “inactive”.

Consider `N#Cc1cccc(-c2nc(-c3cccnc3)no2)c1`, for which the Potency result is “inactive”.

Regarding `C[C@]1(O)CC[C@@H]2C(C(=O)O)=CO[C@@H](O[C@@H]3O[C@H](COC(=O)/C=C/c4ccc(O)c(O)c4)[C@@H](O)[C@H](O)[C@H]3O)[C@@H]21`, the Potency result was “inactive”.

In the case of `OC1COC(OCC2OC(OCCc3ccccc3)C(O)C(O)C2O)C(O)C1O` (stereo not given), the Potency result was “inactive”.

Regarding `C[C@@H]1CN(Cc2ccccc2)C[C@H]1c1nc2c(cnn2C2CCOCC2)c(=O)[nH]1`, the Potency entry was “inactive”.

`C=Cc1ccc(O[C@@H]2O[C@H](CO[C@@H]3O[C@@H](C)[C@H](O)[C@@H](O)[C@H]3O)[C@@H](O)[C@H](O)[C@H]2O)cc1`: the Potency result is “inactive”.

Consider `C[C@@H]1CC[C@@]2(OC1)O[C@H]1C[C@H]3[C@@H]4CC=C5C[C@@H](O)CC[C@]5(C)[C@H]4CC[C@]3(C)[C@H]1[C@@H]2C`, for which the Potency entry was “inactive”.

`C[C@]12CC[C@@H]3c4ccc(O)cc4CC[C@H]3[C@@H]1C[C@@H](O[C@@H]1O[C@H](C(=O)O)[C@@H](O)[C@H](O)[C@H]1O)[C@@H]2O`: the Potency result was “inactive”.

As for `CC(=C\C(C)O)/C=C(\C)C(=O)CC1CC(CC(N)=O)CC(=O)O1` (stereo not given), the Potency entry was “inactive”.

As for `CC1NC(=O)CNC(=O)C(C(C)C)NC(=O)C2CCCN2C(=O)C(C(C)C)NC(=O)C(Cc2c[nH]c3ccccc23)NC1=O` (stereo not given) (cyclo(GAWVPV); configuration not given here), the Potency entry is “inactive”.

Turning to `C/C(CO)=C1/CCC23COC(C2)C(O)(C(=O)O)CCC13` (stereo not given), the Potency result was “inactive”.

As to `CC(=O)O[C@H]1[C@H](C)[C@@H](O)[C@H]2[C@@H]1C=C(C(=O)O)[C@H]1C[C@@H]3[C@H]([C@H]21)[C@H]1C(=O)O[C@@H]2CC[C@@]3(C)O[C@]1(O)[C@@H]2C`, the Potency entry is “inactive”.

With `C=C1CO[C@@]2(O[C@H]3CC4C5CC=C6C[C@@H](O)C[C@@H](O[C@@H]7OC[C@H](O)[C@H](O[C@@H]8OC[C@@H](O)[C@H](O)[C@H]8O)[C@H]7O[C@@H]7O[C@@H](C)[C@H](OC(C)=O)[C@@H](OC(C)=O)[C@H]7OC(C)=O)[C@]6(C)C5CC[C@]4(C)[C@@H]3[C@@H]2C)[C@@H](O)[C@H]1OC1OC(C)C(O)C(O)C1O` (stereo not given in full), the activity change, negative = inhibition is 8.25% [at 11.2 µM].

`CNc1nc(Cc2ccccc2)nc2c1CCNC[C@@H]2C`: the Potency result is “inactive”.

Take `COC(=O)C1=C2Nc3ccccc3C23CCN2CCCC(C(C)O)(C1)C23` (stereo not given): the Potency entry was “inactive”.

As to `CC1(O)CC(O)C2(O)C=COC(O[C@@H]3O[C@H](CO)[C@@H](O)[C@H](O)[C@H]3O)C12` (stereo not given in full), the Potency result is “inactive”.

Turning to `CC1=C2C(=O)C=C(CO)[C@@H]2[C@H]2OC(=O)[C@H](C)[C@@H]2[C@@H](O)C1`, the Potency result was “inactive”.

For `N#Cc1ccc2ncnc(NCCc3ccccc3)c2c1`, the Potency entry was “inactive”.

Turning to `CC1CCC2(NC1)OC1C(O)C3C4CCC5CC(O[C@@H]6O[C@H](CO)[C@@H](O)[C@H](O)[C@H]6O[C@@H]6O[C@@H](C)[C@H](O)[C@@H](O)[C@H]6O)CCC5(C)C4CCC3(C)C1C2C` (stereo not given in full), the Potency entry is “inactive”.

Turning to `CC1=C(CCC(C)CC(=O)O)[C@@]2(C)CCCC(C)(C)C2CC1=O` (stereo not given in full), the Potency result is “inactive”.

With `COC(=O)c1cc(OC)c(O[C@@H]2O[C@@H](C)[C@H](O)[C@@H](O)[C@H]2O)c(OC)c1`, the Potency result was “inactive”.

As to `C=C1CCC[C@]2(C)CC/C(=C(/CO)C(=O)OC)C[C@@H]12`, the Potency entry is “inactive”.

`C/C=C(\C)C(=O)O[C@H]1[C@H](O)[C@]2(COC(C)=O)[C@H](O)C[C@]3(C)C(=CCC4[C@@]5(C)CC[C@H](O[C@@H]6O[C@H](C(=O)O)[C@@H](O[C@@H]7O[C@H](CO)[C@@H](O)[C@H](O)[C@H]7O)[C@H](O)[C@H]6O[C@@H]6O[C@H](CO)[C@@H](O)[C@H](O)[C@H]6O)[C@](C)(CO)C5CC[C@]43C)[C@@H]2CC1(C)C` (stereo not given in full): the Potency result is “inactive”.

In the case of `COc1cc2c(c(O)c1OC/C=C(\C)CC/C=C(/C)CCC=C(C)C)CN(C(CCC(=O)O)C(=O)O)C2=O` (stereo not given), the Potency result is “inactive”.

On to `CC(=O)O[C@@]1(C)C[C@@H](O)[C@]2(O)C=CO[C@@H](O[C@@H]3O[C@H](CO)[C@@H](O)[C@H](O)[C@H]3O)[C@@H]21`, for which the Potency result was “inactive”.

As to `OC[C@H]1O[C@@H](O[C@H]2[C@H](OCc3ccccc3)O[C@H](CO[C@@H]3OC[C@@H](O)[C@H](O)[C@H]3O)[C@@H](O)[C@@H]2O)[C@H](O)[C@@H](O)[C@@H]1O`, the Potency result was “inactive”.

Consider `CN[C@H](C(=O)N[C@H](C(=O)N(C)[C@H](/C=C(\C)C(=O)O)C(C)C)C(C)(C)C)C(C)(C)c1ccccc1`, for which the Potency entry is “inactive”.

Turning to `O=c1[nH]ccc2cc(OC3CCNCC3)ccc12`, the Potency result was “inactive”.
